PubChem BioAssay (EPA / NIEHS)
“And” between values parts separate entries of the source, which are not always exact repeats. Identical values can stand only once. Where a structure was tested more than once in an assay, its records may differ in their call. The source made the active and inactive calls. Rule for the calls: active = hit-call score of the fitted dose curve at least 0.9, where 1 is the maximum; inactive = score below 0.9.

Assay: CCTE_Shafer_MEA_dev_mutual_information_norm: CCTE's Neural Network Formation Assay for Mutual Information Normalization, Shafer Lab (AID 2284091);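 for AC50: potency is for a decrease in mutual information relative to DMSO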
Experimental: CCTE_Shafer_MEA_dev assay is conducted using Axion Biosystems 48 well microelectrode array (MEA) plates and Maestro recording system. Each well of the MEA plate contains a grid of 16 microelectrodes embedded in the culture surface. Electrically active cells, such as neurons, can be cultured over the electrodes, and electrical activity in these cells can be recorded extracellularly. The spontaneous firing of neurons is captured from each electrode on a microsecond timescale providing both temporally and spatially precise data. […] The CCTE_Shafer_MEA_dev assay uses primary cultures of rat cortical neurons. Recordings are made on days post-plating 5, 7, 9 and 12. As these cultures mature over time, neural networks develop functional activity and form cohesive networks in which electrical activity can be highly coordinated. CCTE_Shafer_MEA_dev_mutual_information_norm is 1 of 19 assay components of the CCTE_Shafer_MEA_dev assay. It is a measure of shared information between electrodes during a recording in a microelectrode array (MEA) using Axion Biosystems Maestro 768 channel amplifier with the AxIS adaptive spike detector. To collapse across multiple recordings made on days post-plating 5, 7, 9 and 12, the trapezoidal area-under-the-curve of the component is calculated.Data from the assay component CCTE_Shafer_MEA_dev_mutual_information_norm was analyzed into 1 assay endpoint. This assay endpoint, CCTE_Shafer_MEA_dev_mutual_information_norm, was analyzed in the negative analysis fitting direction relative to DMSO as the negative control and baseline of activity. Using a type of functional reporter, gain or loss-of-signal activity can be used to understand electrical activity.
On the day prior to culture, each well was coated thoroughly with 150 uL of 0.05% polyethyleneimine (PEI, Sigma Cat P3143) in 50 mM HEPES (Sigma Cat H7523) at a pH of 8. The plate was incubated at 37C for one hour. PEI was rinsed out with 500 uL of sterile water three times. Plates were stored at 4C until the day of culture. This culture was plated at a seeding density of 1.5 x 10^5 cells/well on a 48-well MEA plate, prepared as described above. Cells were administered via a 25 uL media/laminin ([…]; Sigma Cat L2020-1MG) drop directly onto the microelectrode array, as adding the cells with the laminin results in better attachment than pre-coating with laminin. After 2 hours, an additional 475 uL of cortical media was added and the cells returned to the incubator. Exposure starts at day 0 of plating and is continued over twelve days of network development until the experiment is terminated. Cells are fed with fresh medium on DIV 5 and 9, following the recordings on those days. The entire volume of media in the well is exchanged and any vehicle or compound treatment is renewed. Complete details are found in OP-NHEERL/ISTD/SBB/TJS/2015-03-r0 (available on request, email shafer.tim@epa.gov). Measurement of the electrical activity is non-invasive, and recordings can be made from the same plate over multiple different days of the culture. In cortical neurons, this allows for the measurement of extracellular action potentials over the period during which networks form in the MEA plate.

SMILES | outcome | AC50
CSC(=O)c1cccc2nnsc12 | inactive | –
OB(O)O | inactive | –
CCCN(CCC)C(=O)SCC | inactive | –
CCCCC(CC)CN1C(=O)C2C3C=CC(C3)C2C1=O (stereo unspecified) | inactive | –
Oc1ccc(C(c2ccc(O)cc2)C(Cl)(Cl)Cl)cc1 | inactive | –
COCCO | inactive | –
O=C(O)c1ccccc1 | inactive | –
S=C([S-])NCCNC(=S)[S-].[Mn+2] | inactive | –
CC(C)(c1ccc(O)cc1)c1ccc(O)cc1 | inactive | 1.95 µM (active)
CC1(C)C(C=C(Cl)Cl)C1C(=O)OCc1cccc(Oc2ccccc2)c1 (stereo unspecified) | – | 15 µM (active) and 5.01 µM (active)
CCN(CC)C(=O)c1cccc(C)c1 | inactive | –
C#CCOC(=O)[C@@H](C)Oc1ccc(Oc2ncc(Cl)cc2F)cc1 | inactive | –
Cc1nn(C)c(Oc2ccccc2)c1C=NOCc1ccc(C(=O)OC(C)(C)C)cc1 | – | 0.00128 µM (active)
S=C(S)NCCNC(=S)S.[Mn+2].[S-]C([S-])=NCCN=C([S-])[S-].[Zn+2] | inactive | –
CCCCOCCOCCOCc1cc2c(cc1CCC)OCO2 | inactive | –
